# ZTA counter = ZTA (EBV) inhibition in EBNA-1 counter-screen | inhibition, % at 11 µM | hit rate 0.15% among 320,000 | ZTA-DNA binding, fluorescence polarization | P03206 | AID 2234; in the data active means inhibition above about 33%
# Target sequence (P03206 whole entry, looked up): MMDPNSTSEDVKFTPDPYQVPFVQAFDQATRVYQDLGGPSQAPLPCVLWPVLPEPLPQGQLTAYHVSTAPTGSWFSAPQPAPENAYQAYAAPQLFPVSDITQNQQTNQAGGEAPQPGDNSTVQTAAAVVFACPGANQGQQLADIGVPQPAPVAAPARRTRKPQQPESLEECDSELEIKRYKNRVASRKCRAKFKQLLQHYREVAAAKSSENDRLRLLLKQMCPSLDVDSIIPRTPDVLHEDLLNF
# LYPLA2 counter = counter-screen for PME1 inhibitors: inhibitors of human LYPLA2; hit rate 0.38% among 320,000; recombinant LYPLA2, FP-Rh probe fluorescence polarization; O95372; inhibition, % at 5.9 µM;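 active means inhibition above the screen-wide mean plus 3 SD, limit set per campaign, cut at about 26% in these data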
# Target sequence (O95372 whole entry, looked up): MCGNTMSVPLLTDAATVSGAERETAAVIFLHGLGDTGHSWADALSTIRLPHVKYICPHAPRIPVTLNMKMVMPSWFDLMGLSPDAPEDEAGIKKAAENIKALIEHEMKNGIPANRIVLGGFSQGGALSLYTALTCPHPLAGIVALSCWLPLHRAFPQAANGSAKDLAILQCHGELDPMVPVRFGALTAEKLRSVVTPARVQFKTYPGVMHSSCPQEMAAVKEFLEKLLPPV
# PREPL inh = inhibitors of human prolyl oligopeptidase-like enzyme PREPL | hit rate 0.68% among 320,000 | recombinant PREPL, fluorescence polarization activity-based probe | inhibition, % at 5.96 µM | Q4J6C6; in the data active means inhibition above about 43%
# LYPLA1 counter = blocks human lysophospholipase 1, a PME1 counter-screen. O75608. recombinant LYPLA1, FP-Rh probe fluorescence polarization. inhibition, % at 5.9 µM. hit rate 0.16% among 320,000. AID 2174;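 active means inhibition above the mean of all tested compounds plus 3 SD, set per campaign, cut at about 14% in these data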;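 further: inhibitors block serine hydrolase probe labeling of LYPLA1 so polarization falls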
# EBNA-1 inh = blocks EBNA-1 binding to DNA | AID 1950 | EBNA-1 DNA binding, fluorescence polarization | hit rate 0.34% among 300,000 | inhibition, % at 14.8 µM; in the data active means inhibition above about 28%
# LYPLA2 conf = LYPLA2 (human) inhibition, confirmation counter-screen; shares compounds with LYPLA2 counter; recombinant LYPLA2, FP-Rh probe fluorescence polarization; inhibition, % at 5.9 µM; hit rate 72% among 1,100; AID 2232;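 active means mean inhibition across replicates above the hit cutoff set in the primary screen, cut at about 26% in these data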;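 further: blocked labeling of the enzyme by serine hydrolase FP-Rh probe lowers polarization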
# LYPLA2 ABPP = blocks human acyl-protein thioesterase 2 in gel ABPP | AID 652029 | rhLYPLA2 in mouse brain proteome, gel ABPP FP-Rh | inhibition, % at 20 µM | hit rate 30% among 150 | shares compounds with LYPLA2 counter;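 active means inhibition of LYPLA2 enzyme probe labeling above about 50%, limit read from the data; inactive means inhibition below that limit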;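 further: loss of FP-Rh probe labeling of the LYPLA2 gel band measured as band density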
# Hits are given with their value; - = inactive; . = no result shown. The list is not random: actives were taken first. Their share in the collection is about 1.3%.
SMILES,ZTA counter,LYPLA2 counter,PREPL inh,LYPLA1 counter,EBNA-1 inh,LYPLA2 conf,others
CN(C(=O)c1ccc(NC(=O)Cc2ccc(NC(=O)C3CCCN(C(=O)C4CCC4)C3)cc2)cc1)C1CC1 (stereo not drawn),-,66,-,-,.,61,LYPLA2 ABPP=-
CN(C(=O)c1ccc(NC(=O)Cc2ccc(NC(=O)C3CCN(C(=O)C4CCCCC4)CC3)cc2)cc1)C1CC1,-,-,-,-,.,.,
CN(C(=O)c1ccc(NC(=O)Cc2ccc(NC(=O)C3CCCN(C(=O)C4CCCC4)C3)cc2)cc1)C1CC1 (stereo not drawn),-,57,-,-,.,51,LYPLA2 ABPP=-
Cc1cccc(Nc2ccc([N+](=O)[O-])cc2C(=O)O)c1,-,36.5,-,-,-,43.4,
O=[N+]([O-])c1ccc(Sc2cccc3cccnc23)cc1,-,28,-,-,-,-,
CC(C)c1ccc(C(O)P(=O)(OCc2ccccc2)c2ccc(N(C)C)cc2)cc1 (stereo not drawn),-,-,-,-,-,.,
Cc1cc(C)c(OCC(=O)Nc2ccc(N3CCOCC3)cc2)c(Br)c1,-,27.8,-,-,-,-,
COc1ccc(N2CCN(C(=O)C3CCN(S(=O)(=O)c4cccs4)CC3)CC2)cc1,-,42.8,-,-,-,52.0,LYPLA2 ABPP=-
CCN(CC)S(=O)(=O)c1ccc(N2CCOCC2)c(NC(=O)COc2ccc(C#N)cc2)c1,-,77.1,-,-,-,78.5,LYPLA2 ABPP=64.0
CCCNC(=O)c1ccc(Cn2cc(-c3ccc(OC)cc3)nc2C(C)N)cc1 (stereo not drawn),-,-,-,-,-,.,
CNC(=O)COC(=O)c1ccc(Cl)c(S(=O)(=O)N2CCCC2)c1,-,28,-,-,-,-,
COc1cccc(NC(=O)COC(=O)c2c(C)nn(-c3ccccc3)c2C)c1,-,49.1,-,-,.,41.9,
O=[N+]([O-])c1ccc(Oc2cccc(Br)c2)c2ccncc12,-,80.6,-,-,-,79.0,LYPLA2 ABPP=57.0
O=c1c(-c2ccc(Oc3ccccc3)cc2)[n+]([O-])c2ccccc2n1OCc1ccccn1,-,-,-,-,-,.,
Cc1c(C(C)CCCO)oc(=O)c2c1Oc1c(C)c(C(C)C[C@H](C)O)oc(=O)c1C2 (stereo partly drawn),-,-,-,-,.,.,
COc1ccc(Br)cc1CNC(=O)Cn1nc(C)n2cccc2c1=O,-,-,-,-,-,.,
CC(C)n1nc(C(=O)Nc2ccc3c(c2)OCO3)c2ccccc2c1=O,-,-,-,-,.,.,
Clc1ccc(C(c2ccccc2)N2CCNCC2)cc1 (stereo not drawn),-,-,-,-,-,.,
Cc1nn(-c2ccccc2)c(C)c1C(=O)OCC(=O)Nc1cccc(S(N)(=O)=O)c1,-,-,-,-,.,.,
CCCOc1ccc(-c2c(C(=O)N/N=C(\C)COc3ccccc3)nnn2-c2nonc2N)cc1,-,-,-,-,-,.,
COc1ccc(N2CCN(C(=O)C3CCN(S(=O)(=O)c4ccc5c(c4)oc(=O)n5C)CC3)CC2)cc1,-,32.5,-,-,-,40.8,
C#CCOCCOCCOCCNc1nc(N2CCN(C(=O)CCCCCCCCCCNC(=O)Cn3cc(C[C@@H](C)O)nn3)CC2)nc(N2CCN(C(=O)CCCCCCCCCCNC(=O)[C@@H]([C@H](C)CC)n3cc(CCCCCN)nn3)CC2)n1,-,31,-,-,-,28,
O=C(Cn1cnc2ccccc2c1=O)c1ccc2ccccc2c1,-,27.1,-,-,-,-,
CCCCCc1cc(=O)oc2c(C(CCN3CCCCC3)c3ccc(OC)cc3)c(OC)cc(OC)c12 (stereo not drawn),-,-,-,-,-,.,
Cc1ccc(-n2c(C)cc(C(=O)COc3cccnc3[N+](=O)[O-])c2C)cc1,-,30.9,-,-,-,-,
SMILES,ZTA counter,LYPLA2 counter,PREPL inh,LYPLA1 counter,EBNA-1 inh,LYPLA2 conf,others
COc1ccc(C(=O)O/N=C2\CCCc3nonc32)cc1,-,42,-,-,-,61,
COc1ccc(C)cc1NC(=O)CCC(=O)Nc1ccc2nc(N3CCN(C)CC3)cc(C)c2c1,-,-,-,-,-,.,
CCN(/N=C/C=C/c1ccccc1)c1cc(=O)n(C)c(=O)[nH]1,-,-,-,-,-,.,
Cn1c(=O)oc2cc(S(=O)(=O)N3CCC(C(=O)N4CCN(c5ccc(F)cc5)CC4)CC3)ccc21,-,43.8,-,-,-,39.2,
Cc1cc(C(=O)COc2cccnc2[N+](=O)[O-])c(C)n1-c1ccccc1F,-,28.1,-,-,-,-,
CCN(CC)CCN1c2ccccc2Sc2ccccc21,-,-,-,-,-,.,
CCN(CC)S(=O)(=O)c1ccc(N2CCOCC2)c(NC(=O)c2cc(=O)[nH]c3ccccc23)c1,-,35.8,-,-,-,43.0,
N#Cc1ccc(-c2ccc(OCC(=O)NCCc3ccccc3)cc2)cc1,-,34.8,-,-,-,-,

# Assay outcomes deposited in PubChem by The Scripps Research Institute Molecular Screening Center.
